Assay [1] concerns the target Alpha-galactosidase A (Homo sapiens) (UniProt P06280). The experiment in a line: Counterscreen for Glucocerebrosidase Inhibitors: qHTS Assay for Human alpha-Galactosidase at pH 4.5 (AID 992). Also: 0% is about no effect. Put shortly:
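Human enzyme (2 nM) with 80 uM 4-methylumbelliferyl alpha-D-galactopyranoside in 50 mM citric acid, 0.005% Tween-20, pH 4.5, 20 min at room temperature. Compounds 0.7 nM–77 uM; fluorescence Ex 365/Em 440 after pH 10 stop; AC50 from Hill fits.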

Assay [2] addresses alpha-glucosidase (Oryza sativa, rice) (UniProt Q653V4). As to the kind of experiment: Counterscreen for Glucocerebrosidase Inhibitors: qHTS Assay for Rice alpha-Glucosidase at pH 5.0 (AID 997).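 Also: 0% = full activity with enzyme and -100% = basal without enzyme.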 Summed up:
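Rice alpha-glucosidase (4 nM final) with 400 uM 4-methylumbelliferyl-alpha-D-glucopyranoside in citrate buffer pH 5.0, 20 min at room temperature, stopped at pH 10; fluorescence 365/440 nm, compounds 0.7 nM–77 uM, AC50 from Hill fits.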
In general terms: Counterscreens check selectivity or assay interference.

Assay [3] is described as follows: qHTS Assay for Lipid Storage Modulators (AID 1519; calls by dose curve; as to activity change, negative = inhibition: % is scaled to controls: 0 for no effect and ±100 for the full control effect). Conditions: Drosophila S3 cells, BODIPY lipid droplet/cell ratio, laser cytometry, cells loaded with oleic acid. Put shortly: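 Cells seeded at 5,000 per well were treated with compounds over a concentration series and loaded with oleic acid (400 uM, as added). Lipid droplet fluorescence (488 nm excitation, 500-530 nm channel) was read by laser-scanning cytometry and normalized to 20 uM Triacsin C.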

Assay [4] concerns the target Endonuclease 4 (Escherichia coli (strain K12)) (UniProt P0A6C1). The experiment in a line: Counterscreen for APE1 Inhibitors: qHTS Validation Assay for Inhibitors of Endonuclease IV (AID 1708). Also: % is scaled to controls: 0 for no effect and ±100 for the full control effect. Put shortly: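 E. coli EndoIV at 2 nM final, preincubated 15 min at room temperature with compound, then 50 nM TAMRA/BHQ-2 THF abasic-site duplex added. Buffer: 50 mM Tris-HCl pH 7.5, 50 mM NaCl, 2 mM MgCl2, 1 mM DTT, 0.01% Tween-20. Kinetic fluorescence increase, third minus first read.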

Assay [5] can be described thus: qHTS for differential inhibitors of proliferation of Plasmodium falciparum line D10 (AID 1877).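 Also: parasites grown with compound for 72 h before DNA staining.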 Also: potency is read from the fitted curve at half-maximal effect.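 As to activity change, negative = inhibition: plate controls were vehicle wells for no effect and reference inhibitor wells for full effect.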
Assay [6] can be described thus: qHTS for differential inhibitors of proliferation of Plasmodium falciparum line Dd2 (AID 1882).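 Also: plate controls were DMSO vehicle for no effect and 0.29 µM artemisinin for full effect; nearly all actives have a fitted effect of over 65% in size.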 To be noted: Potency: Plasmodium falciparum Dd2 proliferation inhibition. Put shortly: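 Dd2-infected erythrocytes (0.3% parasitemia, 2.5% hematocrit final) incubated with compound 72 h at 37 C, 5% CO2; lysed with saponin/Triton buffer containing SYBR Green I, incubated overnight in the dark, then read by fluorescence (485/535 nm). Normalized to 0.29 uM artemisinin and DMSO.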
(In qHTS, concentration-response curves come from the screen itself.)

Assay [7] can be described thus: Validation of Assay for Modulators of Lamin A Splicing (AID 1459; active = well fitted curve in the direction sought with a large enough effect in the signal ratio; the % refers to the signal ratio;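 also: cells exposed to compound for two days before reading; 0% is about no effect; ratio rise marks activators and ratio drop marks inhibitors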). Summed up:
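Readout: ratio of GFP (500-530 nm) to RFP (575-640 nm) total object intensity by 488 nm laser-scanning cytometry after 48 hrs. Cells were HeLa S3 clones carrying lamin A-EGFP minigene plus DsRed2 viability reporter; vehicle 0.5% DMSO final.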

The target in assay [8] is DNA repair nuclease/redox regulator APEX1 (Homo sapiens) (UniProt P27695). The experiment in a line: qHTS Validation Assay for Inhibitors of the Human Apurinic/apyrimidinic Endonuclease 1 (APE1) (AID 1705;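 also: TAMRA fluorescence gain over two minutes as APE1 cuts a quenched THF abasic duplex; % is scaled to controls: 0 for no effect and ±100 for the full control effect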). Summed up:
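Read-out: TAMRA fluorescence (525 nm ex, 598 nm em) from cleavage of a quenched THF abasic-site duplex, 50 nM final; activity taken as intensity change between third and first of three reads 60 s apart.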

Assay [9] in a line: qHTS for differential inhibitors of proliferation of Plasmodium falciparum line 7G8 (AID 1815).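 Also: parasite growth measured after three days of incubation.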 Also: potency is read from the fitted curve at half-maximal effect.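 As to activity change, negative = inhibition: plate controls were vehicle wells for no effect and reference inhibitor wells for full effect.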
Assay [10] can be described thus: qHTS for differential inhibitors of proliferation of Plasmodium falciparum line GB4 (AID 1816).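 Also: parasite growth measured after 72 h incubation.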 Also: potency is read from the fitted curve at half-maximal effect.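 As to activity change, negative = inhibition: 0% = vehicle DMSO and -100% = reference inhibitor.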 To be noted: Potency: Plasmodium falciparum GB4 proliferation inhibition.
A short description of assay [11]: qHTS for differential inhibitors of proliferation of Plasmodium falciparum line 3D7 (AID 1876). Also: potency is read from the fitted curve at half-maximal effect.
A short description of assay [12]: qHTS for differential inhibitors of proliferation of Plasmodium falciparum line W2 (AID 1883).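 Also: parasites grown with compound for 72 h before lysis and staining.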 Also: potency is read from the fitted curve at half-maximal effect.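 As to activity change, negative = inhibition: 0% = vehicle wells and -100% = control inhibitor wells.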 Conditions: Potency: Plasmodium falciparum W2 proliferation inhibition.
Assay [13] is described as follows: Counterscreen for APE1 Inhibitors: Fluorescent Dye Displacement Validation Assay (AID 1707).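 Also: plate controls were ThO with dsDNA and no compound for no effect and ThO without dsDNA for full effect.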 Put shortly:
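Thiazole Orange (250 nM) bound to 50 nM TAMRA-labelled dsDNA with tetrahydrofuran abasic site; displacement by DNA-binding compounds lowers fluorescence. Buffer 50 mM Tris-HCl pH 7.5, 50 mM NaCl, 2 mM MgCl2, 0.01% Tween-20; endpoint read at 480/540 nm.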

A short description of assay [14]: Cell Viability - LYMP2-014 (AID 983).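 Also: cells exposed to compound for 24 h at 37 °C; plate controls were DMSO only for no effect and 92 µM tetraoctylammonium bromide for full effect; nearly all actives have a fitted effect of over 50% in size.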 Put shortly: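 Luminescent ATP signal (CellTiter-Glo, 30 min at room temperature) serves as the viability read-out after 24 hr compound exposure at 37 C. Cells were seeded at 2500 per well and settled 5 hr beforehand.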
The nature of assay [15]: Cell Viability - LYMP2-016 (AID 984).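 Also: cells exposed to compound for 24 hours at 37 °C; % is scaled to controls: 0 for no effect and ±100 for the full control effect; nearly all actives have a fitted effect of over 55% in size.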 Put shortly:
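qHTS, 1536-well: 2500 LYMP2-016 cells/well, 5 hr 37 C, compound added, 24 hr 37 C, CellTiter-Glo 30 min RT, luminescence. Tetraoctylammonium bromide positive control. AC50 via Hill fit.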

Assay [16] in a line: Cell Viability - LYMP2-018 (AID 985).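 Also: plate controls were DMSO only for no effect and tetraoctylammonium bromide at 92 µM for full effect; nearly all actives have a fitted effect of over 50% in size.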 Put shortly: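 Luminescent ATP signal (CellTiter-Glo, read after 30 min at room temperature) reports viable cells after 24 hr compound treatment at 37 C. Concentration-response data were fitted to the standard Hill equation for AC50.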
A short description of assay [17]: Cell Viability - LYMP2-026 (AID 989).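 Also: cells exposed to compound for 24 h at 37 °C; % is scaled to controls: 0 for no effect and ±100 for the full control effect; nearly all actives have a fitted effect of over 50% in size.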 Put shortly:
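Luminescent ATP signal (CellTiter-Glo, 30 min room temperature) measures viable lymphoblastoid cells after 24 hr compound treatment at 37 C. Decreased ATP reflects acute toxicity; AC50 values come from Hill-equation modeling.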

Assay [18] is described as follows: Cell Viability - LYMP1-002 - Assay at 24 hr (AID 993). Also: % is scaled to controls: 0 for no effect and ±100 for the full control effect. Put shortly:
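Cells plated 2500/well, 5 hr 37 C; compounds added, 24 hr 37 C; CellTiter-Glo added, 30 min RT; luminescence read. Tetraoctylammonium bromide positive control. Hill-equation AC50.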

Where [19] appears, read: measured here: cell count channel max response.
Where [20] appears, read: measured here: lipid channel max response.

Several values for one entry are separate records, joined by “and”; a condition that tells them apart may be missing. Equal values may be shown once. Records with an inconclusive call do not appear. Activity calls are given as the source filed them. Unless noted, calls follow the shape of the dose curve; as a rule, active = well fitted curve in the direction sought with a large enough effect; inconclusive = small, poorly fitted or top-dose-only effect, or another doubt; inactive = no such curve, though single readings can be large; an effect the other way counts as inactive or inconclusive.

Alpha-galactosidase A (Homo sapiens), sequence (P06280 whole entry, looked up): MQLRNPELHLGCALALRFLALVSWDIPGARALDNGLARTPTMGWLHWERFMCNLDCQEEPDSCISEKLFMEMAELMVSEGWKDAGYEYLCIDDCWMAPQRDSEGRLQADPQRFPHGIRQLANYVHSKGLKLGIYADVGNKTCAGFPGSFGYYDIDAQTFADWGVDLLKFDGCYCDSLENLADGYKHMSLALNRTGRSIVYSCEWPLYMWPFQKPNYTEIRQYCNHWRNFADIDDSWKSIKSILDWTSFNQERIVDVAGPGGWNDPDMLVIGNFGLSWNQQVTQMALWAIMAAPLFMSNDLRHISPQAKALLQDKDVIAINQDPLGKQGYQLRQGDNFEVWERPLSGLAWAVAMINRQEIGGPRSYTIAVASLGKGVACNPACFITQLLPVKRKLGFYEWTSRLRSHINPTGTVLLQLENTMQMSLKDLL
DNA repair nuclease/redox regulator APEX1 (Homo sapiens), sequence (P27695 whole entry, looked up): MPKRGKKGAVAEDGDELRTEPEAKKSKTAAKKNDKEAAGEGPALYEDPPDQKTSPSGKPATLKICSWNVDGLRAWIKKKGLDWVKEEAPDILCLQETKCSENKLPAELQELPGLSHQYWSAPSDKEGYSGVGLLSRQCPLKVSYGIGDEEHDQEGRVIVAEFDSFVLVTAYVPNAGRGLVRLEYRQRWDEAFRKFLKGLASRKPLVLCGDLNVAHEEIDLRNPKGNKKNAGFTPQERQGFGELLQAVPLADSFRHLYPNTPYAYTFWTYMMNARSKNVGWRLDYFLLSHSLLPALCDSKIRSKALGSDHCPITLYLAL

For `CCn1cc(C(=O)O)c(=O)c2cc3c(cc21)OCO3`, the call in assay [1] and in [2] was inactive. In addition, the figures for the activity change, negative = inhibition in assay [3] (at 25.7 µM (top of the series)) and in [3] (at 57.5 µM (top of the series)) were -1.05% (inactive) and 2.77% (inactive), respectively. For the same compound, the max response is 12% and 70.6% in [3] (setting [19]); 10.4% and 75.7% in assay [3] (setting [20]). Also, the Potency result in assay [4], in assay [5] and in assay [6] was “inactive” each time.

`O=C(O)CCCCCCCC(=O)O`: the compound was called inactive in assay [1], in assay [2] and in assay [7]. The Potency result in assay [8], in assay [4], in assay [9], in assay [10], in assay [11] and in assay [5] was “inactive” throughout. For the same compound, the Potency result in assay [6] and in assay [12] was “inactive” each time.

As to `Cc1ccc(/C(=C\CN2CCCC2)c2ccccn2)cc1`, in assay [3] (at 57.5 µM (top of the series)), the activity change, negative = inhibition was 3.64% (inactive) and 0.151% (inactive). Besides, the max response in assay [3] (setting [19]) is 7.98% and 15.3%; in [3] (setting [20]), 14.1% and 15.5%. Also, the Potency result in [8] and in [4] was “inactive” throughout. Besides, the compound was called inactive in assay [13].

As to `CCO/C([O-])=N/c1c[n+](N2CCOCC2)no1`, the compound was classed as inactive in assay [1] and in assay [2]. For the same compound, the activity change, negative = inhibition in assay [3] (at 25.7 µM (top of the series)) was -2.6% (inactive); in [3] (at 57.5 µM (top of the series)) it was 9.19% (inactive) and 0.351% (inactive). Further, the max response in assay [3] (setting [19]) was -1.78% and -5.37% and -2.1%; in assay [3] (setting [20]), -4.32% and 6.3% and -2.43%. For the same compound, the Potency result in assay [8], in [9], in [10], in [11], in assay [5] and in assay [6] was “inactive” each time. In addition, in assay [12], the Potency entry is “inactive”.

With `CC(C)(Oc1ccc(CCNC(=O)c2ccc(Cl)cc2)cc1)C(=O)O`, in assay [3] (at 25.7 µM (top of the series)), the activity change, negative = inhibition was -0.881% (inactive). Moreover, the max response was -0.576% in [3] (setting [19]) and -0.58% in assay [3] (setting [20]).

`CC(C)NNC(=O)c1ccncc1`: the compound was classed as inactive in [1] and in [2]. Further, the activity change, negative = inhibition in [3] (at 25.7 µM (top of the series)) is -0.171% (inactive); in [3] (at 57.5 µM (top of the series)), 6.45% (inactive) and -0.103% (inactive). For the same compound, the max response was 4.18% and 16.8% and -20.6% in assay [3] (setting [19]); 1.65% and 27.2% and -21.8% in [3] (setting [20]). The Potency result in assay [8], in assay [4], in [9], in assay [10], in [11] and in assay [5] was “inactive” throughout. The Potency result in [6] and in assay [12] was “inactive” throughout.

Regarding `O=C(O)CN(CCN(CC(=O)O)CC(=O)O)CCN(CC(=O)O)CC(=O)O`, the call in [1], in assay [2] and in [13] was inactive. In addition, the activity change, negative = inhibition in assay [3] (at 25.7 µM (top of the series)) was -4.98% (inactive); in assay [3] (at 57.5 µM (top of the series)), 0.152% (inactive). Further, the max response in [3] (setting [19]) is -17.8% and 39.9%; in assay [3] (setting [20]), -19.2% and 38.7%. In addition, the Potency entry in assay [8], in assay [11], in [5], in assay [6] and in assay [12] was “inactive” in each case.

Regarding `Nc1nc(N)c2nc(-c3ccccc3)c(N)nc2n1`, the call in assay [14], in assay [15], in assay [17], in assay [1] and in [18] was inactive. For the same compound, the Potency result in assay [16] and in assay [6] was “inactive” each time. Moreover, the activity change, negative = inhibition was -0.107% (inactive) in assay [3] (at 25.7 µM (top of the series)) and -0.933% (inactive) in assay [3] (at 57.5 µM (top of the series)). For the same compound, the max response in assay [3] (setting [19]) was -4.41% and -12.1%; in [3] (setting [20]) it was -2.65% and -13.5%. In addition, the Potency in [10] was 0.891 µM (active); in [11], 2 µM (active); in assay [5], 2.51 µM (active); in assay [12] it was 15.8 µM (active).

Regarding `CN(C(=O)CCCOc1ccc2[nH]c(=O)ccc2c1)C1CCCCC1`, the result in [1], in [2] and in assay [7] was inactive. In addition, the Potency result in [8] and in [4] was “inactive” each time. For the same compound, the results for the Potency in assay [9] and in assay [12] were 7.08 µM (active) and 14.1 µM (active), respectively.

For the compound `CCOC(=O)c1cnc2c(cnn2CC)c1NN=C(C)C`, the compound was classed as inactive in assay [1], in assay [2] and in [7]. The Potency result in [8], in assay [5] and in assay [6] was “inactive” each time.

Values taken from PubChem BioAssay (NCATS).
